Laboratory results as given in PubChem BioAssay AID504900 (The Scripps Research Institute Molecular Screening Center, 2011).
The other results are listed elsewhere or left out. Values without a mark were called inactive. Rule as the data show it: active = inhibition above about 32%; inactive = the rest.

Target: Mu-type opioid receptor (Homo sapiens) + Delta-type opioid receptor (Homo sapiens) (UniProt P35372+P41143)
Assay: inverse agonists of MOR-DOR heterodimerization, confirmation, cell-based, luminescence (AID 504900);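 also: 0% = cells with DMSO and 100% = wells lacking cells with DMSO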
Details: cells expressing OPRM1/OPRD1 heterodimer, at 9.3 µM, stronger effect = higher value

Chain of Mu-type opioid receptor (Homo sapiens) + Delta-type opioid receptor (Homo sapiens) (P35372 whole entry, looked up): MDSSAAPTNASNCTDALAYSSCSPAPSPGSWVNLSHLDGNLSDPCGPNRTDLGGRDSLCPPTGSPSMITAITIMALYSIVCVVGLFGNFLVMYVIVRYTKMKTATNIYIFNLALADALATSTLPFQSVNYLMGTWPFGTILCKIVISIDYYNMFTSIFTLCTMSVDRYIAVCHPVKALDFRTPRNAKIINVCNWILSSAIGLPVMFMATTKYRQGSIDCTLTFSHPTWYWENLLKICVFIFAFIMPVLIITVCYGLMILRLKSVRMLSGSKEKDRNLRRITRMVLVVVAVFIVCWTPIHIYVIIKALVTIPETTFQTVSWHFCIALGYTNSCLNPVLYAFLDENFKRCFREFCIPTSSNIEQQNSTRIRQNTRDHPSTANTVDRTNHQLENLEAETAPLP
Chain of Mu-type opioid receptor (Homo sapiens) + Delta-type opioid receptor (Homo sapiens) (P41143 whole entry, looked up): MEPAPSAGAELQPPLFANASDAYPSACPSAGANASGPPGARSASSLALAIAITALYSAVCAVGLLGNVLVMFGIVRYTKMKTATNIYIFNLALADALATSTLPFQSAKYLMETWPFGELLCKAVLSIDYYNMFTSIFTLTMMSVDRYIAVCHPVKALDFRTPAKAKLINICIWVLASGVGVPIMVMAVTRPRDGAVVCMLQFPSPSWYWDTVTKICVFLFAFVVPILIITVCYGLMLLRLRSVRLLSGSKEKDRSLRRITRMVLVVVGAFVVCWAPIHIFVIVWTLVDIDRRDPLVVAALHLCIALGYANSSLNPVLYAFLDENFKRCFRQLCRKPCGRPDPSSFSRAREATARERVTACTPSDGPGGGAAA

SMILES	inhibition [%]
CC1=CC(=Cc2sc3ccccc3[n+]2C)C=C(C)O1	-2.66
CCOC(=O)c1c(N)n(CCN2CCOCC2)c2nc3ccccc3nc12	3.09
